Reference: the supplement of paper PMC11732987, “Enantioselective OTUD7B fragment discovery through chemoproteomics screening and high-throughput optimisation” (Communications Chemistry, 2025)

Legend:
Test in all cases: log2 ratio of Biotin-Ahx-Ub-VS probe labelling (fragment/DMSO); higher = less target engagement (more negative = stronger competition), active = hit call of the paper (q ≤ 0.05, log2 ratio ≤ -1)
Conditions in all cases: compound concentration: 200 uM; treatment time: 3 h
[1] = molecular target: T1, USP19 (UniProt O94966)
T1 sequence (whole entry): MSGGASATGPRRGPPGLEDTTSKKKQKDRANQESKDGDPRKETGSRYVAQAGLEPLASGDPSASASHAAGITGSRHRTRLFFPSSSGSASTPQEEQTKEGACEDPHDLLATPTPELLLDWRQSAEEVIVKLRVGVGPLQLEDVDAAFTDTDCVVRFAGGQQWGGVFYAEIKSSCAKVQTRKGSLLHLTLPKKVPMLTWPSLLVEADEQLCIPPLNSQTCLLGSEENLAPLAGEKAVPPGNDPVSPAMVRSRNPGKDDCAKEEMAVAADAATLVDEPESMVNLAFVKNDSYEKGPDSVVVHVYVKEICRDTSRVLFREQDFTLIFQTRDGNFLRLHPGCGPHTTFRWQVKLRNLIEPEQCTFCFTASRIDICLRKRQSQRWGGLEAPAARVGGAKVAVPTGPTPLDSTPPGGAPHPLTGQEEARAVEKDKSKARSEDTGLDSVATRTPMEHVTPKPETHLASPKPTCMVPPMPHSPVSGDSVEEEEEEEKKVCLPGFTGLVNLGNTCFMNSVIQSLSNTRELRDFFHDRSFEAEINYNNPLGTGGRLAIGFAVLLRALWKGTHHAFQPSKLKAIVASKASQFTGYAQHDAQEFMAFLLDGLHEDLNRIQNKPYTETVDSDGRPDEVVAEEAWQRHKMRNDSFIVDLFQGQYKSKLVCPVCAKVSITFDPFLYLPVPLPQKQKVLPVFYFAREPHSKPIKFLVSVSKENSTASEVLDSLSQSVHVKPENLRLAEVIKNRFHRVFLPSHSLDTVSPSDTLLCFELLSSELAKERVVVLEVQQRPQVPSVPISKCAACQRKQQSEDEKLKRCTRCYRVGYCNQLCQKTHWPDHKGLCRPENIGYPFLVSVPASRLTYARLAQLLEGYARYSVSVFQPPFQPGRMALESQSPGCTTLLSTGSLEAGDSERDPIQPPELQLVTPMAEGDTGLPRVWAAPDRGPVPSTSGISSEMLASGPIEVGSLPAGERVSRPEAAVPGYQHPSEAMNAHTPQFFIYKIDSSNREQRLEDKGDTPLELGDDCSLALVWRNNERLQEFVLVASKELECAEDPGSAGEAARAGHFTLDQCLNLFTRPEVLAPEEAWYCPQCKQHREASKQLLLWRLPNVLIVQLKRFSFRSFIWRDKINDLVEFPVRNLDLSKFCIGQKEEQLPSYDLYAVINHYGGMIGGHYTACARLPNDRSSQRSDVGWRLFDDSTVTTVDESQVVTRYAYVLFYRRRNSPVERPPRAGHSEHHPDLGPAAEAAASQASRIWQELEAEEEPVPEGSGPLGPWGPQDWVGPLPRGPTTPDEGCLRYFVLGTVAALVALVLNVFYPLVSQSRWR
Outline: (§1)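 The table lists average log2 ratios of fragment over vehicle, from an unpaired t-test on global-median-normalised Spectronaut label-free quantities. Proteins with ≥2 unique peptides were used. Samples were HEK293T lysate (495 µg) treated in triplicate with fragment at 200 µM or vehicle for 3 h, then with Biotin-Ahx-Ub-VS (0.5 µM final) for 1 h, with labelled DUBs NeutrAvidin-enriched and run by diaPASEF LC-MS/MS.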

[2] = molecular target: T2, USP22 (UniProt Q9UPT9)
T2 sequence (whole entry): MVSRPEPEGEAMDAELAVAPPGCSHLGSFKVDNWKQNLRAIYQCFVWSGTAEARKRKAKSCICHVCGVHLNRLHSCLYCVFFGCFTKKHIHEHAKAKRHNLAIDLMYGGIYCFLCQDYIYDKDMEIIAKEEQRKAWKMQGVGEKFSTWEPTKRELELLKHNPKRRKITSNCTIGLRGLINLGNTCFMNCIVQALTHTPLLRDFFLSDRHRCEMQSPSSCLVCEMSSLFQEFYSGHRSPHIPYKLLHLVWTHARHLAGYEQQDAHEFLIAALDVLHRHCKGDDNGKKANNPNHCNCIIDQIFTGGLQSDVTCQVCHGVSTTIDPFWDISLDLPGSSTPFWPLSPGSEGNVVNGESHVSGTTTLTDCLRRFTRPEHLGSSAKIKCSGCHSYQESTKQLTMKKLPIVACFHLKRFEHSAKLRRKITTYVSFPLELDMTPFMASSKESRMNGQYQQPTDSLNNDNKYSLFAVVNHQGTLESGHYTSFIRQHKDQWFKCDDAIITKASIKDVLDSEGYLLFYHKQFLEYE
Outline: as §1

[3] = molecular target: USP24 (UniProt Q9UPU5)
Outline: as §1

[4] = molecular target: T3, USP25 (UniProt Q9UHP3)
T3 sequence (whole entry): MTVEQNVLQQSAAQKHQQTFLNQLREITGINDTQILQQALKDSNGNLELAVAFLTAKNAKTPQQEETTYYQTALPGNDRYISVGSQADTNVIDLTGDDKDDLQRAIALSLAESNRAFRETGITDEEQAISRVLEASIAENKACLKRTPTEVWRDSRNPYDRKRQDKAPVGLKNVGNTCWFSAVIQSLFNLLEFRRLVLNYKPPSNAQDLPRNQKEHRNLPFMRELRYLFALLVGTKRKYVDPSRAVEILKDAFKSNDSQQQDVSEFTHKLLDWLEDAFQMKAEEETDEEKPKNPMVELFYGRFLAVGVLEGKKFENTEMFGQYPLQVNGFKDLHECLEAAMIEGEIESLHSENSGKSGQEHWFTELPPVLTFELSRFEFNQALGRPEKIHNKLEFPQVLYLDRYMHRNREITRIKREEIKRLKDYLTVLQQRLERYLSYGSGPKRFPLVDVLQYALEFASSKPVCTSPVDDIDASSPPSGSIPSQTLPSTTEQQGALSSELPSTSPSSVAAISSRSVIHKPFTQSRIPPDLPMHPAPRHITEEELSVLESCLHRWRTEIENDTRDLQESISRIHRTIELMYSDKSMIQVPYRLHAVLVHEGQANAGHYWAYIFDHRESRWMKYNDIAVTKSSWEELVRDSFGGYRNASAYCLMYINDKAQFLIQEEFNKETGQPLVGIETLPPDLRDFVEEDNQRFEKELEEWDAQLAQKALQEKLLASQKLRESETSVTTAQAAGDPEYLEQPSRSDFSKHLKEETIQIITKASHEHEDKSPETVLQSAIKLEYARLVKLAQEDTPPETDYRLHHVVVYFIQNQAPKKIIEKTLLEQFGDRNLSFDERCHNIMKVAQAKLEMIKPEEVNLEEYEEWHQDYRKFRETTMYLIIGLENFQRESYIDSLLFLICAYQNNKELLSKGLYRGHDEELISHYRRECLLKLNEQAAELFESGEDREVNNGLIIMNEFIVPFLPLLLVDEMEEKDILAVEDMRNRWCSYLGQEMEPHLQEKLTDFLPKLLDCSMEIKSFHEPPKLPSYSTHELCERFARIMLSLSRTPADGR
Outline: as §1

[5] = molecular target: T4, USP28 (UniProt Q96RU2)
T4 sequence (whole entry): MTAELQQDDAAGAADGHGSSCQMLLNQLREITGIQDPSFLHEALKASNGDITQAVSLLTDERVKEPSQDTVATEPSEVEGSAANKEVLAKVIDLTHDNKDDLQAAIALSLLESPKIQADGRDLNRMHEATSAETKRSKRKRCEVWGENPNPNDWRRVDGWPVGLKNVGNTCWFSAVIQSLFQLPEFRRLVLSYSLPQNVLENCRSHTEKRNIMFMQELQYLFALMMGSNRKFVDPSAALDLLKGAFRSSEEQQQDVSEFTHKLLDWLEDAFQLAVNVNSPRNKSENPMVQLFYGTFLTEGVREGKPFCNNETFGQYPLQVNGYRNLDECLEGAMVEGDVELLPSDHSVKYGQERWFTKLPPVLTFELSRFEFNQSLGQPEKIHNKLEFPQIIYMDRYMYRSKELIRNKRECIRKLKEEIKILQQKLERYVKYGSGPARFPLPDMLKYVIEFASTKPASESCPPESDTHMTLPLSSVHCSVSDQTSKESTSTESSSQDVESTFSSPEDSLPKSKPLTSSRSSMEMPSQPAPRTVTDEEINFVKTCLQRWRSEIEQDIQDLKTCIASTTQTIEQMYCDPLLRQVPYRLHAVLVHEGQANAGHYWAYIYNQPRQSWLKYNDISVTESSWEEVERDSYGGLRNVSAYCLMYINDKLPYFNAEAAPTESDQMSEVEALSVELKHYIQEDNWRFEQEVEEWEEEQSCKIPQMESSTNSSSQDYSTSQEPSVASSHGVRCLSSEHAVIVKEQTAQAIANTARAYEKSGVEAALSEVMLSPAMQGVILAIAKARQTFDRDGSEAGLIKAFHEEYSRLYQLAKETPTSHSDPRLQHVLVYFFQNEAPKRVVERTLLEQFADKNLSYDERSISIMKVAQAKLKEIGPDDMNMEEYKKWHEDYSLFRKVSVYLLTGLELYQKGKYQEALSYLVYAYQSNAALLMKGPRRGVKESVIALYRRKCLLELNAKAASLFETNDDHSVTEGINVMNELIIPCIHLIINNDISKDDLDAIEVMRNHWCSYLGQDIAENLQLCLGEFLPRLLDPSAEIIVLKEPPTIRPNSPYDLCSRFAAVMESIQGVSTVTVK
Outline: as §1

Measured: log2 ratio of Biotin-Ahx-Ub-VS probe labelling

USP24, sequence (Q9UPU5 whole entry): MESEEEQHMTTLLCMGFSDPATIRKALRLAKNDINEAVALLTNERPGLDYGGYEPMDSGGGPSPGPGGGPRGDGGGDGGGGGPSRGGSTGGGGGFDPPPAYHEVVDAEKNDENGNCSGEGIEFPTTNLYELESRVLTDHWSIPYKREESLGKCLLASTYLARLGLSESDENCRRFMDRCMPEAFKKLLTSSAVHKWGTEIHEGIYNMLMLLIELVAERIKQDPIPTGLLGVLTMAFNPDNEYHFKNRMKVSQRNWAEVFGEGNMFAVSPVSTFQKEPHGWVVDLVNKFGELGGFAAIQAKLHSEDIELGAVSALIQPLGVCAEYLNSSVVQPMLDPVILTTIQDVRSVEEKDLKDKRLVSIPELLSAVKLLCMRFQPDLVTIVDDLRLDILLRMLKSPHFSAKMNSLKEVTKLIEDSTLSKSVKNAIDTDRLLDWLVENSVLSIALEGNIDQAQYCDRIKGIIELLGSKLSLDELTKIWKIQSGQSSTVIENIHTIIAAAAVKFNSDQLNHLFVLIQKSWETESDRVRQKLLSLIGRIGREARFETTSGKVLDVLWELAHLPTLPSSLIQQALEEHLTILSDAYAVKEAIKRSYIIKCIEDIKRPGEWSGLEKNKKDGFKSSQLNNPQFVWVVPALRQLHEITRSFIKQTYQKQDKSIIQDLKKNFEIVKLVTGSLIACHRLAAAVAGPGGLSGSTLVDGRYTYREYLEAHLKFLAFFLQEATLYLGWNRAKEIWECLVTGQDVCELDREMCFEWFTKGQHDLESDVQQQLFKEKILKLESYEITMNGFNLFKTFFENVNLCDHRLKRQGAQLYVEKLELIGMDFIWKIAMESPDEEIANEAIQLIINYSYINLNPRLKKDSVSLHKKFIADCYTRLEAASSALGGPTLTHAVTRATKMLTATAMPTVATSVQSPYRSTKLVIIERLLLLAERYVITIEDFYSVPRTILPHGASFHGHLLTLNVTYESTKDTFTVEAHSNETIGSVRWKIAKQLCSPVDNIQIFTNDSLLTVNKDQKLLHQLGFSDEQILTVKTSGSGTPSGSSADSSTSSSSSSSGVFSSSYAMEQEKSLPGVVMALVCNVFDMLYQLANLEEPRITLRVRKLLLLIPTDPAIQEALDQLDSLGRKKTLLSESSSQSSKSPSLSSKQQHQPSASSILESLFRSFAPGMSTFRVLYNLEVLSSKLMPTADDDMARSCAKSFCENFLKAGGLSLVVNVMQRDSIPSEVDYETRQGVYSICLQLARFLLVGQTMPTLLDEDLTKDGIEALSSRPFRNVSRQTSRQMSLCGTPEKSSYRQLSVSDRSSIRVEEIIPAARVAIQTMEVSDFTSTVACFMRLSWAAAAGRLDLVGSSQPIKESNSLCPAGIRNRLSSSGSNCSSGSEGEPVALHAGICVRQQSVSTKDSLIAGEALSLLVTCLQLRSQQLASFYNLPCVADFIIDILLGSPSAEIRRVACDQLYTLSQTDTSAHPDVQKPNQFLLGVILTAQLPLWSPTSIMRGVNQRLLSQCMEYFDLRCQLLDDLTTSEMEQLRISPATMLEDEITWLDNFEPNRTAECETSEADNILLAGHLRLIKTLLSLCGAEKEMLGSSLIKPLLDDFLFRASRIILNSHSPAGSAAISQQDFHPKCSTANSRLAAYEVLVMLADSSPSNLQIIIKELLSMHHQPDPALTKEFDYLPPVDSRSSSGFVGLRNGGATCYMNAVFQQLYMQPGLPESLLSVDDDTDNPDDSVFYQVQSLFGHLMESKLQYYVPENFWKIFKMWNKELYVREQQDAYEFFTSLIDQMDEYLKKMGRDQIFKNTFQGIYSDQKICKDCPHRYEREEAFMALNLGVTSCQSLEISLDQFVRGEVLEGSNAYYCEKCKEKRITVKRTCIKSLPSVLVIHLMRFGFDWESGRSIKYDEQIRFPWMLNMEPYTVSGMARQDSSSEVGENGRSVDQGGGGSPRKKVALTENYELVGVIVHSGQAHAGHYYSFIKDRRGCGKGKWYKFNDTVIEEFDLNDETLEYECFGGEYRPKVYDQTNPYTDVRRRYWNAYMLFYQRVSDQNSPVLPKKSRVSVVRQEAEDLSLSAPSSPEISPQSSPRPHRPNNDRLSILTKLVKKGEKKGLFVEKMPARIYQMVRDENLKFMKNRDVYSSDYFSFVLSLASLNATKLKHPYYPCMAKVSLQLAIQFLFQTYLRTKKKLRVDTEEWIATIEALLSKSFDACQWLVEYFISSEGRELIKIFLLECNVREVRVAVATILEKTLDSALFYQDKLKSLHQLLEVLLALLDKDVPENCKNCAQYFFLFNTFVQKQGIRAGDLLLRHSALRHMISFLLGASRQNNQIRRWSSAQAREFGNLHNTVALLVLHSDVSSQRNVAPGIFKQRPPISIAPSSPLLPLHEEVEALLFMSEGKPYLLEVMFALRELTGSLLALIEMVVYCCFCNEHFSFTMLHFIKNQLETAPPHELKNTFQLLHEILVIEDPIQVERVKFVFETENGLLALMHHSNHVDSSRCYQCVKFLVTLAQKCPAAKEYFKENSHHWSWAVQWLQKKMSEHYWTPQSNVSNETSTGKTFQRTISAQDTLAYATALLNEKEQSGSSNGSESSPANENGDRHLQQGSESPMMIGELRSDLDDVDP

CCC(NC(=O)CCl)c1ccc(Cl)cc1 (stereo not given)
inactive: [1] -0.0763 | [2] -0.735 | [3] -0.327 | [4] -0.24 | [5] -0.504
